# PubChem BioAssay (NCATS)
# Values without a mark were called inactive. Records with an inconclusive call do not appear. Activity calls are given as the source filed them. Unless noted, the call rests on the fitted dose curve; in most records, active means well fitted curve in either direction with a large enough effect (not every such curve was filed as active); inconclusive means small, poorly fitted or top-dose-only effect, or another doubt; inactive means flat fitted curve, though single readings scatter.
# Key:
# [1] = molecular target: Lysosomal acid glucosylceramidase (Homo sapiens) (UniProt P04062); assay: Glucocerebrosidase-p2 (AID 348; in the data active means potency below about 10 µM; further: potency means the concentration at half of the fitted maximal effect); settings: purified GBA, blue fluorogenic substrate, 40 min
# Summary of the method: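 Normal human glucocerebrosidase (0.2 nM) with blue fluorogenic substrate (80 uM final) in citrate/phosphate pH 5.9 with 10mM sodium taurocholate, 0.01% tween-20; 40 min RT, NaOH/glycine stop; fluorescence Ex 365/Em 440; AC50 from a titration from 0.6 nM upwards.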
# [2] = AP1 Signaling Pathway (AID 357); settings: ME-180 AP-1-bla reporter, EGF-induced, beta-lactamase ratio, 5 h; at 7.69 µM (top of the series) unless noted; further: on the % scale 0 is the no-effect control and ±100 the full control effect
# Summary of the method: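 ME-180 cells with beta-lactamase reporter under AP-1 response element, stimulated with EC50 EGF; compounds tested in titration series, 5 h at 37 °C. CCF4 substrate added 2.5 h at room temperature; 460/530 nm emission ratio gave %activity and AC50.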
# [3] = NFAT Signaling Pathway (AID 444); settings: Jurkat NFAT-bla M1, carbachol, beta-lactamase ratio, 5 h; at 7.69 µM (top of the series) unless noted;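 further: carbachol stimulus at about its EC50 of 1 µM final; on the % scale 0 is the no-effect control and ±100 the full control effect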
# Summary of the method: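 Jurkat cells with NFAT-driven β-lactamase reporter and co-expressed M1 receptor, stimulated with carbachol (final 1 uM, ~EC50), compound titration, 5 h at 37 °C. CCF4 loaded 1 h at RT; 460/530 nm ratio gave %activity and AC50.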
# [4] = Stat Signaling Pathway (AID 446); settings: ME-180 SIE beta-lactamase reporter, IL-6 stimulated, 5 h; at 7.69 µM (top of the series) unless noted;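 further: ME-180 cervical cancer cells given 40 pM IL-6 alongside compound; SIE-controlled beta-lactamase reporter measured as 460/530 nm FRET emission ratio; on the % scale 0 is the no-effect control and ±100 the full control effect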
# Summary of the method: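 Compound effects on IL-6-induced STAT reporter activity were measured in ME-180 cells. After overnight culture, cells were co-treated with 40 pM IL-6 for 5 hrs before beta-lactamase substrate loading at room temperature.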
# [5] = molecular target: Glucocorticoid receptor (Homo sapiens) (UniProt P04150); assay: GR-GFP Redistribution (AID 450;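 active means compounds whose dose series gives a full or clear partial fitted curve of increased nuclear translocation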; further: potency means the concentration at half of the fitted maximal effect); settings: U2OS GR-GFP nuclear translocation, laser cytometry, 2 h
# [6] = molecular target: Glucocorticoid receptor (Homo sapiens) (UniProt P04150); assay: GR-EFC Redistribution (AID 451; calls by dose curve; further: potency means the concentration at half of the fitted maximal effect); settings: CHO-K1 GR-EFC translocation, beta-gal luminescence, 2 h
# Summary of the method: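 CHO-K1 cells expressing nuclear EA and GR-ED fragments of b-gal; compounds titrated up to 46 uM final, 2 h at 37 C. GR nuclear translocation read as complemented b-gal luminescence after 1 h RT detection.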
# [7] = molecular target: Mitogen-activated protein kinase 10 (Mus musculus) (UniProt Q61831); assay: JNK3 AlphaScreen Assay (AID 530); settings: JNK3 lysate, c-Jun phosphorylation; series mostly up to 11.4 µM;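 further: kinase came from lysate of stimulated human HepG2 cells; signal reports phosphorylation of biotinylated GST-cJun 1-79 at Ser73 with 10 µM ATP; on the % scale 0 is the no-effect control and ±100 the full control effect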
# Summary of the method: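 HepG2 lysate (IL-1b/TNFa pre-activated) + biotin-GST-cJun 1-79 + anti-pSer73 cJun; cpd titration, 15 min RT; ATP 10 uM start; Tris pH 7.6, MgCl2, DTT, vanadate; beads in EDTA buffer; AlphaScreen.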
# [8] = molecular target: 3',5'-cyclic-AMP phosphodiesterase 4B (Homo sapiens) (UniProt Q07343); assay: qHTS Assay for Inhibitors of PDE-IV (AID 607; active means well fitted activation curve with a large enough effect in the main read-out, with a control signal flat, not every such curve was filed as active; further: % of control where 0% means no effect); settings: HEK293 ACTOne CNG channel cells, membrane potential fluorescence; series mostly up to 22.9 µM
# Summary of the method: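 ACTOne HEK293 cells carry a modified cAMP-gated CNG channel and express endogenous PDE4; plated 1000 cells/well, compounds up to 22.9 uM final. Membrane-potential dye fluorescence (ex 535/em 590) was read; parental cells received 10 uM forskolin + 100 uM RO 20-1724.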
# [9] = qHTS Assay for Identification of Small Molecule Agonists for Hypoxia Response Element Signaling Pathway (AID 914; active means well fitted activation curve with a large enough effect in the signal ratio, with a control signal flat, not every such curve was filed as active; the % refers to the signal ratio; further: % of control where 0% means no effect); settings: ME-180 (cervical carcinoma) HRE-bla reporter, beta-lactamase ratio, CoCl2, 17 h; activation: active compounds read high
# Summary of the method: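 AC50 values come from titration-series %Activity, taken as the 460/530nm ratio of CCF4 fluorescence (excitation 405nm). CellSensor HRE-bla ME-180 cells were treated 17 hours at 37 C with compound plus an EC50 level of CoCl2.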
# [10] = molecular target: Cytochrome P450 2C9 (Homo sapiens) (UniProt P11712); assay: qHTS Assay for Inhibitors and Substrates of Cytochrome P450 2C9 (AID 883; active means well fitted curve in the direction sought with a large enough effect; an effect the other way counts as inactive or inconclusive; further: nearly all actives have a fitted effect of over 60% in size; further: potency means the concentration at half of the fitted maximal effect); settings: recombinant CYP2C9, luciferin-H luminescence, 60 min; series mostly up to 11.4 µM
# Summary of the method: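 10nM CYP2C9 + 100uM Luciferin-H (=KM), 25mM KPO4; cpd 10 min 37C; NADPH regen, 60 min 37C; stop/detect with P450 Glo-Buffer 20 min; luminescence. Norm. to 57uM sulphaphenazole as full inhibition.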
# [11] = molecular target: Cytochrome P450 3A4 (Homo sapiens) (UniProt P08684); assay: qHTS Assay for Inhibitors and Substrates of Cytochrome P450 3A4 (AID 884; active means well fitted curve in the direction sought with a large enough effect; an effect the other way counts as inactive or inconclusive; further: nearly all actives have a fitted effect of over 50% in size; further: potency means the concentration at half of the fitted maximal effect); settings: recombinant CYP3A4, Luciferin-PPXE luminescence; series mostly up to 57.1 µM
# Summary of the method: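 Luminescent readout of luciferin produced by CYP3A4 (20 nM) dealkylation of Luciferin-PPXE, 25 uM (its KM). NADPH-driven reaction ran 60 min at RT after 10 min compound preincubation; data scaled to 57 uM ketoconazole as 100% inhibition.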
# [12] = molecular target: Cytochrome P450 2D6 (Homo sapiens) (UniProt P10635); assay: qHTS Assay for Inhibitors and Substrates of Cytochrome P450 2D6 (AID 891; active means well fitted curve in the direction sought with a large enough effect; an effect the other way counts as inactive or inconclusive;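 further: luciferin methyl ether substrate demethylated by CYP2D6 with NADPH regeneration; on the % scale 0 is the no-effect control and ±100 the full control effect; nearly all actives have a fitted effect of over 60% in size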); settings: recombinant CYP2D6, luciferin-ME EGE luminescence; series mostly up to 11.4 µM
# Summary of the method: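 Luminescent read-out of luciferin formed by 5 nM human CYP2D6 demethylating 30 uM Luciferin-ME EGE (Km level) over 60 min at room temperature after NADPH regeneration addition. Data normalized to full inhibition by 1.43 uM quinidine.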
# [13] = molecular target: Cytochrome P450 2C19 (Homo sapiens) (UniProt P33261); assay: qHTS Assay for Inhibitors and Substrates of Cytochrome P450 2C19 (AID 899; active means well fitted curve in the direction sought with a large enough effect; an effect the other way counts as inactive or inconclusive; further: on the % scale 0 is the no-effect control and ±100 the full control effect; nearly all actives have a fitted effect of over 60% in size); settings: recombinant CYP2C19, luciferin-H EGE luminescence; series mostly up to 11.4 µM
# Summary of the method: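 Luminescent read-out of luciferin formed from Luciferin-H EGE (10uM, equal to KM). Enzyme 5nM in 50mM KPO4; compound added, 10 min at 37C, then NADPH regenerating system for 60 min at 37C. Full inhibition defined by 57uM ketoconazole.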
# [14] = molecular target: Cytochrome P450 3A4 (Homo sapiens) (UniProt P08684); assay: qHTS Assay for Activators of Cytochrome P450 3A4 (AID 885; active means well fitted curve in the direction sought with a large enough effect; an effect the other way counts as inactive or inconclusive; further: nearly all actives have a fitted effect of over 65% in size); settings: recombinant CYP3A4, Luciferin-PPXE luminescence, 60 min; series mostly up to 11.4 µM
# Summary of the method: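 CYP3A4 activity: Luciferin-PPXE O-dealkylation, 25uM substrate, 200mM KPO4, RT throughout. Read-out is luciferase luminescence; higher values reflect activation.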
# Sequence of Glucocorticoid receptor (Homo sapiens) (P04150 whole entry, looked up, the tested form may be a part): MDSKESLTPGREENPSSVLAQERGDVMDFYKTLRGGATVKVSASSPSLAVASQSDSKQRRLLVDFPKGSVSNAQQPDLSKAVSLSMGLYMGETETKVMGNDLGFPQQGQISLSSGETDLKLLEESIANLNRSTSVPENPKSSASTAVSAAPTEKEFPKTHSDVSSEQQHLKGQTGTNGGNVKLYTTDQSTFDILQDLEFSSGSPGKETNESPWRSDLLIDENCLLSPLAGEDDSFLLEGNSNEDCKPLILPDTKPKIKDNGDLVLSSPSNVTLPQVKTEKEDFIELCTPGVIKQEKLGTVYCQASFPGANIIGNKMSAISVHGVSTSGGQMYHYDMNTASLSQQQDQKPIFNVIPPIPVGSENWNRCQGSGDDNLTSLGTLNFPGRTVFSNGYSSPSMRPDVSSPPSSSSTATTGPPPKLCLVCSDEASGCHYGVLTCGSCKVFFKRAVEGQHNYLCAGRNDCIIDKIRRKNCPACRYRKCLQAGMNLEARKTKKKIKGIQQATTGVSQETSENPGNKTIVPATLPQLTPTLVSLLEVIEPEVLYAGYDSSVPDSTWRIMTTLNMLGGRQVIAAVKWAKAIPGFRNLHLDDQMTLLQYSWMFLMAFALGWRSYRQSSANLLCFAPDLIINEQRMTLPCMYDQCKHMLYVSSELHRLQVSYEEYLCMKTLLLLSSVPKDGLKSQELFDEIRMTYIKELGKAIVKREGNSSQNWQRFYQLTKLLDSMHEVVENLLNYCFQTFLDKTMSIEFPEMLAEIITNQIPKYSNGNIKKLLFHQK
# Sequence of Cytochrome P450 3A4 (Homo sapiens) (P08684 whole entry, looked up): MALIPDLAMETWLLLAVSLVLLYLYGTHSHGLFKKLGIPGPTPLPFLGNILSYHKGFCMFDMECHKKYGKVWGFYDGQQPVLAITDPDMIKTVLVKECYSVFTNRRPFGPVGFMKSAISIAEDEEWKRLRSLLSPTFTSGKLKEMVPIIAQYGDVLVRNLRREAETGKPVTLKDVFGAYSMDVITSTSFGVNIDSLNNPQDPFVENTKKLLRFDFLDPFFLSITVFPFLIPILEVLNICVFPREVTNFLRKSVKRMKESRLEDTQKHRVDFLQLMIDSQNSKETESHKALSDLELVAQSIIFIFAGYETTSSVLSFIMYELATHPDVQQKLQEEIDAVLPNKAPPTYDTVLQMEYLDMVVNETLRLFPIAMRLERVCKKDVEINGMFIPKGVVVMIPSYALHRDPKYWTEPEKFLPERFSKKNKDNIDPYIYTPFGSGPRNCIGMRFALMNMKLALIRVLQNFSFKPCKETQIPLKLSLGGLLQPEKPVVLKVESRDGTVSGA
# Sequence of 3',5'-cyclic-AMP phosphodiesterase 4B (Homo sapiens) (Q07343 whole entry, looked up): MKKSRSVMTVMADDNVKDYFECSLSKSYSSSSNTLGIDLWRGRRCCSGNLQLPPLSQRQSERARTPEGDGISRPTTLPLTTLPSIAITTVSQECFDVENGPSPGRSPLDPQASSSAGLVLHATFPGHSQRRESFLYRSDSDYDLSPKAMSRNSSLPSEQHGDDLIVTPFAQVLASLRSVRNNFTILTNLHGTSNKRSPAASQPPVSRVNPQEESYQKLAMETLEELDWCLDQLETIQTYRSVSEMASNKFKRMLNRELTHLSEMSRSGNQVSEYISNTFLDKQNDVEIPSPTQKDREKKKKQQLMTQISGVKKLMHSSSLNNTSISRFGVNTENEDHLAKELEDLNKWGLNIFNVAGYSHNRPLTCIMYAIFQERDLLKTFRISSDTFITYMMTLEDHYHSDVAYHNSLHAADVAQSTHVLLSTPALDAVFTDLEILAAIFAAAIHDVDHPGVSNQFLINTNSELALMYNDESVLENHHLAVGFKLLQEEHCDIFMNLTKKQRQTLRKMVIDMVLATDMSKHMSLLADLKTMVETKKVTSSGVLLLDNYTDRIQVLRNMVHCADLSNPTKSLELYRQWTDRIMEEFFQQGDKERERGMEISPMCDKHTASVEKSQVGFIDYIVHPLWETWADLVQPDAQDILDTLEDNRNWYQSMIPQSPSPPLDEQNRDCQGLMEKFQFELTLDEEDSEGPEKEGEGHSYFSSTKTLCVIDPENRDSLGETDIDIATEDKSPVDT
# Sequence of Lysosomal acid glucosylceramidase (Homo sapiens) (P04062 whole entry, looked up): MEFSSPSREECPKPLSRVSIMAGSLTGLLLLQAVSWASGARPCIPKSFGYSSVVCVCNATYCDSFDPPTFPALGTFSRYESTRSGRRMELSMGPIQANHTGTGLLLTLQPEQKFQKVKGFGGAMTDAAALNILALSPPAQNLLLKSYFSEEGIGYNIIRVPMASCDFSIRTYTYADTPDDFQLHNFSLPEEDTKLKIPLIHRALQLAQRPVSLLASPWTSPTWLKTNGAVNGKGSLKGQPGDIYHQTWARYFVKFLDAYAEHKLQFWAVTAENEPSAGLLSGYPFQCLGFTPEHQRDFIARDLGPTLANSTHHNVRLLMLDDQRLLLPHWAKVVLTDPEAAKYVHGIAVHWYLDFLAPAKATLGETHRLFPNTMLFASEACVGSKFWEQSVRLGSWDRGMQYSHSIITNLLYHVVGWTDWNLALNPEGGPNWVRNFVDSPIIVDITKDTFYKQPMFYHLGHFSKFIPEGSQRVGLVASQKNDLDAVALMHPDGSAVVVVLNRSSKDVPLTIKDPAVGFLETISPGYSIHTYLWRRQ
# Sequence of Cytochrome P450 2C9 (Homo sapiens) (P11712 whole entry, looked up): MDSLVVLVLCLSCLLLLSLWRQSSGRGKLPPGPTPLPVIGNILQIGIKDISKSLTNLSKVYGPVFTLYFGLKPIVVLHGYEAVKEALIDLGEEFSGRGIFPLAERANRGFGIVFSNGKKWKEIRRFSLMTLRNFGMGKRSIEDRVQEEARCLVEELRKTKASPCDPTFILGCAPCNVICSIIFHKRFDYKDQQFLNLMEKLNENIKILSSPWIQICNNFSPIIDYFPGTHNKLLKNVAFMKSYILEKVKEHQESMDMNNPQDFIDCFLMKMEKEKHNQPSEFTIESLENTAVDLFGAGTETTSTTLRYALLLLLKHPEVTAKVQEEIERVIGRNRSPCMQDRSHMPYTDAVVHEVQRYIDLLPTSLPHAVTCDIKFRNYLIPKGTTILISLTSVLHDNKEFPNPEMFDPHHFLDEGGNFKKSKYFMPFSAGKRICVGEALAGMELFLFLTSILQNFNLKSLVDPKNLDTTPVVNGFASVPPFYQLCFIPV
# Sequence of Cytochrome P450 2C19 (Homo sapiens) (P33261 whole entry, looked up): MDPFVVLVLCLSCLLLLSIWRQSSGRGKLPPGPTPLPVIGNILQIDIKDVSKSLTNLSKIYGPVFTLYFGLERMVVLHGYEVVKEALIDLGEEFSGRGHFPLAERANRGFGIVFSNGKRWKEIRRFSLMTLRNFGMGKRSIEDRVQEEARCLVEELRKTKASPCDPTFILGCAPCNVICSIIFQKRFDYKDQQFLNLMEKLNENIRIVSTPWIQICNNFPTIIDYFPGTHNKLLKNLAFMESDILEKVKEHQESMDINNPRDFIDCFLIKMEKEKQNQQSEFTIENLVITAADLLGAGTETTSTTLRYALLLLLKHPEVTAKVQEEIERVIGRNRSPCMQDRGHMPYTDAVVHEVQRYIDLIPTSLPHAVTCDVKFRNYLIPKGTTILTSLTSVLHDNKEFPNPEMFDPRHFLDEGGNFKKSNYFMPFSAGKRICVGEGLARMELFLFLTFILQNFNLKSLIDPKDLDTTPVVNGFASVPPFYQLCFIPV
# Sequence of Cytochrome P450 2D6 (Homo sapiens) (P10635 whole entry, looked up): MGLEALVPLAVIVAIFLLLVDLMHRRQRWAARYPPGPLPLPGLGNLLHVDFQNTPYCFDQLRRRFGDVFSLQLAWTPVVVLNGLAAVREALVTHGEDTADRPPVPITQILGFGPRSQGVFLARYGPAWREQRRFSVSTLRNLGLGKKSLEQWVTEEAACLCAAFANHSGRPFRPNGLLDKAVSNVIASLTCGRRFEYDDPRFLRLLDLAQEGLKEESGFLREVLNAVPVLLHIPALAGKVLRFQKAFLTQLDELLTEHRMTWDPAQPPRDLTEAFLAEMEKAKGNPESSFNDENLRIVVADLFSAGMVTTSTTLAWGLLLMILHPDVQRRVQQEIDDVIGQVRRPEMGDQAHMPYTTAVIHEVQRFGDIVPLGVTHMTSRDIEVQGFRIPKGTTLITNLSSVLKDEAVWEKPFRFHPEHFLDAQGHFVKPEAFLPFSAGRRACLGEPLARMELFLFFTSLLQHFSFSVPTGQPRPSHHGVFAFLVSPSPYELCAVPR
SMILES,Potency [1] [µM],"activity change, negative = inhibition [2] [%]","activity change, negative = inhibition [3] [%]","activity, negative = inhibition [4] [%]",Potency [5] [µM],Potency [6] [µM],Potency [7],Potency [8],activation [9] [%],Potency [10],"activity change, negative = inhibition [11]",Potency [12],Potency [13],Potency [11],Potency [14]
CC(C)CNc1nc2ncnc(N)c2[nH]1,> 11.4,5.51,1.95,-10.8,> 46,> 9.22,inactive,inactive,10.3,,,,,,
NC[C@H]1O[C@@H](n2cnc3c(=O)[nH]c(N)nc32)[C@@H](O)[C@@H]1O,> 11.4,-6.27,5.35,3.9,> 46,> 9.22,inactive,inactive,4.86,,,,,,
O=S(=O)(O)c1cc(S(=O)(=O)O)c2c(N=Nc3cccc4ccccc34)c(O)ccc2c1,> 11.4,4.87,21.1,5.07,> 46,> 9.22,,inactive,,inactive,-5.78% [at 11.4 µM],inactive,inactive,,
OCCCNCc1ccncc1,> 11.4,-2.93,5.43,-6.9,> 46,> 9.22,inactive,inactive,1.84,,,,,,
CS(=O)(=O)c1ccc(/C=N\NC(N)=S)cc1,> 11.4,2.65,1.52,-2.81,> 46,> 9.22,,inactive,,,,,,,
O=C(O)[C@@H]1CCCN1Cc1ccc2c(c1)OCO2,> 11.4,2.76,10.2,0.869,> 46,> 9.22,inactive,inactive,7.45,,,,,,
c1ccc(-c2cc(-c3cc(-c4ccccn4)[nH]n3)n[nH]2)nc1,> 11.4,4.94,1.51,-2.75,> 46,> 9.22,inactive,inactive,3.17,,,,,,
COc1ccc([C@@H](C)c2cc3c(cc2O)OCO3)cc1,> 11.4,-11.5,-3.98,4.36,> 46,> 9.22,,inactive,,1.58 µM (active),,,,2.51 µM (active),inactive
Cc1cc(=O)[nH]c2cc3oc4ccccc4c3cc12,> 11.4,6.73,8.67,-1.36,> 46,> 9.22,inactive,inactive,-6.85,,,,,,
NC(=O)SCC(=O)Nc1ccc2ncccc2c1,> 11.4,1.01,12.1,,> 46,> 9.22,inactive,inactive,,,,,,,
Cc1cc(C)nc(NC(=O)COc2ccc(Cl)cc2)c1,> 11.4,7.73,-19.2,,> 46,> 9.22,inactive,inactive,,,,,,,
CN(C)C[C@@H](O)c1ccc(Cl)c2ccccc12,> 11.4,13.3,-4.99,18.4,,> 9.22,inactive,inactive,,,,,,,
Nc1ccc(Cc2ccc(N)c(C(=O)O)c2)cc1C(=O)O,> 11.4,12.6,16.6,1.75,,> 9.22,inactive,inactive,,,,,,,
COc1ccc(Oc2ncc3nc(C)c(=O)n(Cc4ccc(F)cc4)c3n2)cc1,> 11.4,-26.5,-3.9,,> 9.22,> 46,inactive,,,,,,,,
O=C(O)CN(CCN(CC(=O)O)CC(=O)O)CC(=O)O.[Mn],> 11.4,-0.063,7.91,8.71,,,inactive,inactive,,,,,,,
